Experimental data as given in PubChem BioAssay (NCATS).
Results filed as inconclusive are left out. Activity calls are given as the source filed them. Calls come from the whole dose curve; as a rule, active = well fitted cell-killing curve with a large enough effect; inconclusive = small, poorly fitted or top-dose-only effect, or effect the other way; inactive = flat fitted curve, though single readings scatter.

Tests used:
Assay in all cases: Primary qHTS to identify gynecologic anti-cancer compounds using libraries of approved drugs and bioactive compounds (AID 1345084); note: nearly all actives have a fitted effect of over 55% in size
C33A = details: Gynecologic cancer cell panel viability, ATPlite luminescence, 48 h; series mostly up to 57.5 µM
How it was run: (§1)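 Cells, 1,000 per well, plated 16 h, then exposed 48 h at 37 C to compounds. Viability by ATPlite luminescence after 15 min at room temperature.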

CAOV3 = details: Gynecologic cancer cell panel viability, ATPlite luminescence, 48 h; series mostly up to 57.5 µM
How it was run: as §1

CASKI = details: Gynecologic cancer cell panel viability, ATPlite luminescence, 48 h; series mostly up to 57.5 µM
How it was run: as §1

Es-2 = details: Gynecologic cancer cell panel viability, ATPlite luminescence, 48 h; series mostly up to 57.5 µM
How it was run: as §1

HeLa = details: Gynecologic cancer cell panel viability, ATPlite luminescence, 48 h; series mostly up to 57.5 µM
How it was run: as §1

Hek293T = details: Gynecologic cancer cell panel viability, ATPlite luminescence, 48 h, control line for the selectivity index; series mostly up to 57.5 µM
How it was run: as §1

JEG-3 = details: Gynecologic cancer cell panel viability, ATPlite luminescence, 48 h; series mostly up to 57.5 µM
How it was run: as §1

OV90 = details: Gynecologic cancer cell panel viability, ATPlite luminescence, 48 h; series mostly up to 57.5 µM
How it was run: as §1

PA-1 = details: Gynecologic cancer cell panel viability, ATPlite luminescence, 48 h; series mostly up to 57.5 µM
How it was run: as §1

SKOV3 = details: Gynecologic cancer cell panel viability, ATPlite luminescence, 48 h; series mostly up to 57.5 µM
How it was run: as §1

Tov-21-G = details: Gynecologic cancer cell panel viability, ATPlite luminescence, 48 h; series mostly up to 57.5 µM
How it was run: as §1

Tov112D = details: Gynecologic cancer cell panel viability, ATPlite luminescence, 48 h; series mostly up to 57.5 µM
How it was run: as §1

Measured: Potency

O=C(O)Cc1ccc2oc(-c3ccc(NC(=O)/C=C/c4ccc(Br)cc4)c(F)c3)nc2c1
inactive: all assays above

CC(C)(C)C(=O)CN1C(=O)[C@H](NC(=O)Nc2cccc(C(=O)O)c2)CN(C2CCCCC2)c2ccccc21
inactive: all assays above

CC1CC(C(O)C(C)(C)O)OC2CC3(C)C4(C)CCC5C(C)(C)C(=O)CCC5(C)C4CCC3(O)C12O (stereo unspecified)
inactive: all assays above

CC1CCC2(OC1)OC1CC3C4CC=C5CC(O)CC(O[C@@H]6OC[C@@H](O)[C@H](O)[C@H]6O)C5(C)C4CCC3(C)C1(O)C2C (stereo partly specified)
inactive: all assays above

CC/C=C\CCO[C@@H]1O[C@H](CO[C@@H]2OC[C@H](O)[C@H](O)[C@H]2O)[C@@H](O)[C@H](O)[C@H]1O
inactive: all assays above

O=C(O)c1cccc(S(=O)(=O)N2CCc3ccccc3C2)c1
inactive: all assays above

C=C1C[C@]23C[C@H]1CC[C@H]2C1=C[C@H]2OC(=O)[C@@](C)([C@H]1[C@@H]3C(=O)O)[C@H]2O
inactive: all assays above

COC(=O)C1=CO[C@@H](O[C@@H]2O[C@H](CO)[C@@H](O)[C@H](O)[C@H]2O)[C@H]2[C@@H]1C=C[C@@]21C=C([C@H](C)O)C(=O)O1
inactive: all assays above

COC(=O)C1=CO[C@@H](O[C@@H]2O[C@H](CO)[C@@H](O)[C@H](O)[C@H]2O)[C@H]2[C@@H]1CC(OC)O[C@@H]2C (stereo partly specified)
inactive: all assays above

CCNCc1nc2c(N)nc3ccccc3c2n1CC(C)(C)O
inactive: all assays above

COc1cc(O)c2c(c1)C1=CC(O)C(O)CC1(C)OC2=O (stereo unspecified)
inactive: all assays above

CC1CC(O)C2(OC1=O)OC1C(O)C3C4CCC5CC(OC6OC(CO)C(O)C(O)C6OC6OC(C)C(O)C(O)C6O)CCC5(C)C4CCC3(C)C1C2C (stereo unspecified)
inactive: all assays above

C=C(C(=O)O)C1CC(O)C2(C)CCCC(=C)C2C1 (stereo unspecified)
inactive: all assays above
